Results on 40 molecules are retold here after PubChem BioAssay (NCATS).

Results filed as inconclusive are left out. A number with no mark means an inactive call. Active and inactive are the calls of the source. Calls follow the shape of the dose curve; as a rule, active = well fitted inhibition curve with a large enough effect; inconclusive = small, poorly fitted or top-dose-only effect; inactive = no such curve, though single readings can be large or run the other way.
Potency is read from the fitted curve at half-maximal effect.

The assay is described as follows: BET inhibitor-based combinations targeting novel dependencies in MECOM-rearranged (r) AML: SET-2 cell line (AID 2202231). Also: nearly all actives have a fitted effect of over 35% in size. As to conditions: SET-2 AML cells viability, CellTiter-Glo luminescence, 48 h; viability: active compounds read low, series mostly up to about 46 µM. An excerpt:
Ecotropic viral insertion site 1 (EVI1) is located on chromosome 3q26.2 as part of the MECOM (MDS and EVI1 complex) locus. Under normal hematopoiesis, EVI1 is a regulator of hematopoietic stem cell maintenance and self-renewal and EVI1 levels decrease as the cells differentiate. In approximately 5-10% of de novo acute myeloid leukemia (AML) EVI1 is aberrantly expressed, including Chromosomal inv(3)(q21;q26.2) or t(3;3)(q21;q26.2) alterations (MECOM-r) that account for about 50% of AML with EVI1 overexpression 31. AMLs with high levels of EVI1 have a poor prognosis and an overall survival time averaging between 10-14 months. EVI1 overexpression confers resistance in leukemia cells, highlighting the need to develop new targeted therapies for EVI1 overexpressing AMLs.
Here, we performed an unbiased chemical drug screening by evaluating the single agent activity of a collection of 2,480 oncology-focused, approved and investigational drugs (NCATS Mechanism Interrogation Plates, MIPE v5.0) against a panel of seven AML cell lines. These included four MECOM-r cell-lines (AML-191, AML-194, UCSD-AML1 and HNT-34) and three non-MECOM-r AMLs (MV4-11, OCI-AML3 and SET-2). Exploiting the mechanistic redundancy built in the library, we identified target-level sensitivities in MECOM-r AML cells and relative activity as compared to other AML subtypes.
A collection of 2480 mechanistically annotated dugs (MIPE v5.0) was used to screen four 3q26.2 rearranged AML cell lines and three non-3q26.2 rearranged AML cell lines. This library purposely exploits redundancy by including multiple inhibitors of key onco-targets, while simultaneously encompassing mechanistic diversity, targeting more than 800 distinct mechanisms of action. Briefly, cells were seeded in 5 uL of growth media using a Multidrop Combi dispenser into 1536 well white polystyrene tissue culture treated plates (Corning) at a density of 500cells/well. For each cell-line, for each of the 2480 drugs in MIPE v5.0 library, an 11-point dose curve was generated via a 1536 pin-tool. Plates were incubated for 48 hr at standard incubator conditions, covered by a stainless steel gasketed lid to prevent evaporation. Cell viability was determined by luminescence based, Cell Titer Glo assay (Promega). In detail, 3 uL of Cell Titer Glo were added to each well and plates were incubated at room temperature for 15 min with a stainless-steel lid in place. Luminescence readings were taken using a Viewlux (PerkinElmer) with a 2 s exposure time per plate. Compound dose-response curves were normalized to DMSO and empty well controls on each plate. Quantitative drug activity data from dose-response curves was determined utilizing area Under the Curve (AUC) and Z-transformed AUC (Z-AUC, a mean-centering transformation applied to each individual cell-line screened).
A general note: ATP-based viability assays read luminescence as a measure of living cells.
With `COc1ccc(-n2c(C)c([N+](=O)[O-])c3ccc(O)cc32)cc1`, the viability – broadly, a read-out of living cells in per cent, often relative to untreated cells – is 107%.
Consider `COc1cccc2cc(-c3nc(C4CCC(C(=O)O)CC4)n4ncnc(N)c34)[nH]c12` (stereo not given), for which the Potency is 2.95 µM (active).
As for `CC(C)n1nc(-c2cc3cc(O)ccc3[nH]2)c2c(N)ncnc21`, the Potency is 2.09 µM (active).
As to `C#CCC(Cc1cnc2nc(N)nc(N)c2n1)c1ccc(C(=O)N[C@@H](CCC(=O)O)C(=O)O)cc1` (stereo not given in full), the Potency was 0.0019 µM (active).
Consider `CO[C@@H]1COCC[C@@H]1N[C@@H]1CC[C@@](C(=O)N2CCc3ncc(C(F)(F)F)cc3C2)(C(C)C)C1`, for which the viability was 122%.
The same measure, in the same setting: for `CC(C)(C)COc1ccc(-n2cc(C(=O)O)cn2)cc1C#N` the value was 95.2%; for `c1cc(-c2sc(-c3ccncc3)c(-c3ccncc3)c2-c2ccncc2)ccn1`, 103%.
In the case of `Cc1sc2c(c1C)C(c1ccc(Cl)cc1)=N[C@@H](CC(=O)Nc1ccc(OCCOCCOCCOCCNc3cccc4c3C(=O)N(C3CCC(=O)NC3=O)C4=O)cc1)c1nnc(C)n1-2` (stereo not given in full), the Potency is 1.05 µM (active).
For `Cc1nc(NC(=O)N2CCC[C@H]2C(N)=O)sc1-c1ccnc(C(C)(C)C(F)(F)F)c1`, the viability is 89%.
Consider `CCc1cc(C(N)=S)ccn1`, for which the viability was 109%.
For the molecule `O=[N+]([O-])c1ccc(-c2nc(-c3ccc(F)cc3)c(-c3ccncc3)[nH]2)cc1`, the viability is 106%.
On the same count and under the same terms, for `CC(=O)OCCN1C(=O)c2c(C)nc3ccc(S(=O)(=O)N4CCOCC4)cc3c2C1=O` the value was 121%.
As to `CN[C@H]1CCc2cc(OC)c(OC)c(OC)c2-c2ccc(OC)c(=O)cc21`, the Potency was 0.186 µM (active).
The same measure, in the same setting: for `CNC(=O)Nc1ccc(-c2nc(N3CC4CCC(C3)O4)c3cnn(C4CCC5(CC4)OCCO5)c3n2)cc1` the value was 0.263 µM (active); for `COc1ccc(CNC(=O)Nc2ncc([N+](=O)[O-])s2)cc1`, 26.3 µM (active); for `Nc1ncnc2c1c(-c1cccc(OCc3ccccc3)c1)cn2C1CC(CN2CCC2)C1` (stereo not given), 16.6 µM (active).
Take `Cc1cnc(C(=O)O)c[n+]1[O-]`: the viability is 122%.
Still for that read-out and setting: for `Cc1[nH]c(=O)c(C#N)cc1-c1ccc2nccn2c1` the value was 118%; for `Cn1c(=O)c2c(ncn2C)n(C)c1=O`, 97.8%.
As to `Nc1cccc2c1C(=O)N(C1CCC(=O)NC1=O)C2=O` (stereo not given), the viability was 112%.
As for `CCCc1cc(C(N)=S)ccn1`, the viability is 112%.
Take `CC(C)=CC[C@@H](O)C1=CC(=O)c2c(O)ccc(O)c2C1=O`: the Potency is 10.5 µM (active).
On to `Nc1ccccc1NC(=O)c1ccc(CNC(=O)OCc2cccnc2)cc1`, for which the Potency is 2.09 µM (active).
On to `Cn1cc(-c2[nH]c3cc(NC(=O)[C@H](N)C4CCCCC4)cc4c3c2C=NNC4=O)cn1`, for which the Potency was 16.6 µM (active).
For `CCCc1nc2c(C)cc(-c3nc4ccccc4n3C)cc2n1Cc1ccc(-c2ccccc2C(=O)O)cc1`, the viability was 120%.
Same read-out and setting: the result for `CC1(C)O[C@@H]2C[C@H]3[C@@H]4CCC5=CC(=O)C=C[C@]5(C)[C@@]4(F)[C@@H](O)C[C@]3(C)[C@]2(C(=O)CO)O1` reads 115%.
Regarding `CNc1nccc(-c2cccnc2Oc2cc(C(=O)Nc3cccc(C(F)(F)F)c3)ccc2C)n1`, the Potency is 16.6 µM (active).
The same measure, in the same setting: for `Cc1c(-c2ccc(O)cc2)n(Cc2ccc(OCCN3CCCCCC3)cc2)c2ccc(O)cc12` the value was 23.5 µM (active).
For the molecule `Cc1ccc(S(=O)(=O)OCC(=O)Nc2ccc(C(=O)O)c(O)c2)cc1`, the viability is 117%.
`C1Cc2[nH]nc(-c3nn[nH]n3)c2C1`: the viability was 120%.
The same measure, in the same setting: the result for `CCC(c1ccc(O)cc1)C(CC)c1ccc(O)cc1` (stereo not given) reads 99.8%; that for `CC(C)C[C@H](CC(=O)O)C(=O)N[C@@H](Cc1c[nH]c2ccccc12)C(=O)N[C@@H](C)c1ccccc1`, 104%.
Take `Cc1cnc(Nc2cccc(CN3CCOCC3)c2)nc1Nc1cccc(S(=O)(=O)NC(C)(C)C)c1`: the Potency is 2.63 µM (active).
For `C=Cc1cc(O)cc2nc(-c3ccc(O)c(F)c3)oc12`, the viability was 113%.
For the molecule `O=c1[nH]nc(Sc2ncc([N+](=O)[O-])s2)n1-c1ccc2c(c1)OCCO2`, the Potency is 7.42 µM (active).
Still for that read-out and setting: the result for `Oc1ccc(C2=Cc3ccc(O)cc3OC2)cc1` reads 2.09 µM (active).
With `COc1ccc2c3n(c(=NC(=O)c4cccnc4)nc2c1OC)CCN3`, the viability is 112%.
Same read-out and setting: the result for `COc1ccc(-n2c(SCCCN3C(=O)c4cccc5cccc(c45)C3=O)nnc2-c2ccncc2)cc1` reads 102%; that for `COc1nc(C)cnc1NS(=O)(=O)c1cccnc1-c1ccc(-c2nnco2)cc1`, 115%.
As to `COc1cc(N2CCC(N)CC2)ccc1Nc1ncc(Cl)c(-c2c[nH]c3ccccc23)n1`, the Potency was 18.6 µM (active).
